Potency and cell number change data for 48 molecules are collected here from PubChem BioAssay AID2685 (National Center for Advancing Translational Sciences (NCATS), 2010).

SMILES strings stand for the structures. The whole screen tested about 320,000 compounds, of which about 2,100 (0.66%) were called active. Another 53% or so got no clear call; they are omitted. Calls come from the whole dose curve; as a rule, active = well fitted inhibition curve with a large enough effect in the signal ratio, with a control signal flat (not every such curve was filed as active); inconclusive = small, poorly fitted or top-dose-only effect, or effect the other way, or a change in a side signal; inactive = flat fitted curve, though single readings scatter; the % refers to the signal ratio. The entries come from a sample that favours actives as a whole.
Potency is the fitted concentration of half-maximal effect.

A short description of the assay: qHTS Assay for Lipid Storage Modulators in Drosophila S3 Cells.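 For cell number change: cells counted by Cell Tracker Red CMTPX staining in the red channel.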 The note with it: BODIPY lipid droplet fluorescence, 18-24 h, cells fed with added oleic acid; cell number change: measured here: cell count max response; series mostly up to 46.1 µM. Summed up: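 Drosophila S3 cells loaded with oleic acid (400 uM, as added) and compounds at several concentrations; lipid droplets imaged by 488-nm laser-scanning cytometry, 500–530 nm intensity and object ratio to cell channel. Percent activity normalized to 20 uM Triacsin C.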
(qHTS replaces the single test concentration by a dilution series.)
As for `Cc1ccc(S(=O)(=O)Nc2cc(C(C)C)c(O)cc2C)cc1`, the Potency result was “inactive” and the cell number change amounted to -20%.
For the molecule `NC(=O)C1CCN(CC(=O)Nc2ccccn2)CC1`, the Potency result is “inactive”.
`COC(=O)c1c(NC(=O)c2ccco2)sc2c1CCC2`: the Potency result was “inactive” and the cell number change is 3.65%.
On to `CC1(C)c2[nH]c3ccccc3c2C[C@H]2C(=O)N(CCCO)CC(=O)N21`, for which the Potency entry is “inactive” and the cell number change turned out to be 7.32%.
For `CC(C)(C)c1ccc(C(=O)CCC(=O)NCc2ccccc2)cc1` the same measures were 14.6 µM (active) and 6.25%.
As to `Cc1cc(C)n(CCC(=O)N=Nc2c(O)[nH]c3ccc(Br)cc23)n1`, the Potency result was “inactive” and the cell number change is -11.1%.
For `C[C@H]1CN=C2N(CCNC(=O)CCC3CCCCC3)[C@H](Cc3ccc(O)cc3)CN21` the same measures were “inactive” and -4.68%.
On to `CC1Cc2ccccc2N1C(=O)COC(=O)C1=COCCO1` (stereo not given), for which the Potency result was “inactive” and the cell number change is -1.1%.
In the case of `Cc1ccc(OCC(=O)Nc2ccccc2C(=O)N2CCCCC2)cc1`, the Potency result was “inactive” and the cell number change is 24.3%.
On to `CCOC(=O)c1cc(CC)sc1NC(=O)CN1CCN(C(=O)C2CCCO2)CC1` (stereo not given), for which the Potency result is “inactive” and the cell number change was -6.11%.
On to `O=C(Nc1cc(Cl)ccc1Oc1ccccc1)C1=COCCO1`, for which the Potency result is “inactive” and the cell number change was -27.8%.
For `Cc1ccc(NC(=O)c2cn(CCC#N)nc2-c2cccs2)c([N+](=O)[O-])c1`, the Potency result is “inactive” and the cell number change was -4.62%.
For `CC(=O)Oc1ccc(N2C(=O)[C@@H]3[C@H](C2=O)[C@H]2c4ccccc4C=NN2[C@@H]3C(C)=O)cc1` the same measures were “inactive” and 17.5%.
For `COc1ccccc1NC(=O)c1ccc(-n2ccnc2)c([N+](=O)[O-])c1` the same measures were “inactive” and 13%.
With `CN(C)CCCNc1ccc(-c2cc(Nc3cccc(Cl)c3)ncn2)cn1`, the Potency result is “inactive” and the cell number change was determined as 7.36%.
For `Cc1ccc(-c2nn(C)c(=O)c3ccccc23)cc1CNC(=O)/C=C/c1ccccc1` the same measures were “inactive” and -24.2%.
Take `CCn1nc(NS(=O)(=O)c2ccc(NC(C)=O)cc2)c2cc3ccccc3nc21`: the Potency entry is “inactive” and the cell number change is -12.4%.
As for `Cc1cc(NC(C)C)n2c(nc3ccccc32)c1C#N`, the Potency was 16.4 µM (active) and the cell number change is -88.9%.
For `COc1cc(NC(=O)CCc2nnc3ccc(N4CCN(c5cccc(OC)c5)CC4)nn23)cc(OC)c1` the same measures were “inactive” and -21.5%.
On to `Cc1ccc(NC(=S)N2CCC(C(N)=O)(N3CCCCC3)CC2)c(C)c1`, for which the Potency entry is “inactive” and the cell number change was -4.08%.
For `CCc1cc(=O)oc2cc(OCC(=O)NCCCN3CCCC3=O)ccc12` the same measures were “inactive” and 3.54%.
With `O=C(CCCc1ccccc1)N1CCc2ccccc21`, the Potency result is “inactive” and the cell number change amounted to 4.72%.
Turning to `COc1cc(/C=C2\SC(=S)N(CCC(=O)Nc3cccc(O)c3)C2=O)cc(OC)c1OC`, the Potency is 3.66 µM (active) and the cell number change is 10.2%.
For `CCOc1ccc(S(=O)(=O)N2CCCC(C(=O)N3CCOCC3)C2)cc1C` (stereo not given) the same measures were 2.31 µM (active) and -23.5%.
Consider `O=C1CC(N2CCN(c3ccc(F)cc3)CC2)C(=O)N1c1ccc(F)cc1` (stereo not given), for which the Potency result is “inactive” and the cell number change was -10.9%.
Turning to `COc1ccc(CNC(=O)CN2C(=O)NC(C)(c3cccc4ccccc34)C2=O)cc1OC` (stereo not given), the Potency is 18.4 µM (active) and the cell number change amounted to -4.84%.
Turning to `Cc1csc(NC(=O)c2cnc3ccccc3n2)n1`, the Potency was 1.64 µM (active).
In the case of `C=CCNc1nc(C(=O)OCC(=O)c2ccccc2)cs1`, the Potency entry was “inactive” and the cell number change was determined as 16.2%.
For the molecule `CCc1ccccc1N(CC(=O)NCc1ccco1)C(=O)CCC(=O)Nc1nccs1`, the Potency entry is “inactive” and the cell number change was 6.09%.
For `Cc1ccc(Nc2nc(N)nc(CN3CCN(C)CC3)n2)cc1C` the same measures were “inactive” and 7.98%.
For `COC(CCN(C)C)(c1ccccc1)c1ccccc1` the same measures were 0.184 µM (active) and -3.67%.
For `O=[N+]([O-])c1cccc(S(=O)(=O)N2CCCCC2)c1` the same measures were “inactive” and 2.7%.
With `CNC(=O)C(=O)Nc1cc2c3c(c1)CCN3C(=O)CC2`, the Potency entry was “inactive”.
Regarding `O=C(CCN1C(=O)/C(=C/c2ccccc2)SC1=S)N[C@@H](CO)Cc1ccccc1`, the Potency entry was “inactive” and the cell number change was -19.2%.
Consider `O=C(OCC(=O)N(C1CCCCC1)C1CCCCC1)c1ccc(O)cc1`, for which the Potency result was “inactive” and the cell number change was 3.31%.
For `Cc1cccc(NC(=O)Nc2ccccc2)n1`, the Potency result is “inactive” and the cell number change stood at -19.9%.
For `O=C(NCCO)C1(c2ccc(Cl)cc2)CCCC1` the same measures were 20.6 µM (active) and -14.3%.
For `Cc1cccc(N2CCN(S(=O)(=O)c3c(C)noc3/C=C/N(C)C)CC2)c1C` the same measures were “inactive” and 12.9%.
For `O=C(/C=C/c1ccc([N+](=O)[O-])cc1)c1cccs1` the same measures were “inactive” and 1.74%.
As for `CC(c1ccccc1)C1C(C#N)=C(N)OC2=C1C(=O)CC(C)(C)C2` (stereo not given), the Potency entry was “inactive”.
As for `COCCC(=O)N1CCC(Oc2ccc(C(=O)NCCc3cnn(C)c3)cc2)CC1`, the Potency result is “inactive” and the cell number change turned out to be 8.02%.
Turning to `COc1ccc(CCNC(=O)C(=O)Nc2nccs2)cc1OC`, the Potency result was “inactive”.
Turning to `CS(=O)(=O)c1ccc(C(=O)Nc2cccc(-c3nc4ccccc4[nH]3)c2)cc1`, the Potency entry is “inactive” and the cell number change is 3.88%.
Consider `Cc1cc(C(F)(F)F)n2ncc(C(=O)O)c2n1`, for which the Potency was 14.6 µM (active).
Take `Cc1ccc(OCCn2cc(C(=O)O)c3ccccc32)cc1`: the Potency result was “inactive” and the cell number change is 6.58%.
For `O=C(CNc1ccc(F)cc1)N/N=C/c1c(O)ccc2ccccc12` the same measures were “inactive” and -11.6%.
Take `O=C1C(=Cc2cccs2)C(=O)c2ccccc21`: the Potency is 18.4 µM (active) and the cell number change is -7.62%.
For `COc1ccc2sc(-c3ccccc3OC)c(C#CCCO)c2c1` the same measures were “inactive” and -1.81%.
